The whole screen tested about 65,000 compounds, of which about 2,100 (3.2%) showed an effect of 50% or more. The median lay at about -52%. Shown is part of a subset that was picked to be rich in strong results.

The experiment concerns Plasmodium falciparum. Briefly: Screen against P. falciparum Asexual Blood Stage (ABS), at 5uM. The experiment is classed as functional, Dd2. Conditions: tested at 5 uM.
With `Cc1nnc(N2CCCC3(CN(Cc4ccc(F)cc4)CCO3)C2)o1` (stereo unspecified), the INHIBITION is given as -65.4%. Next, `CC(C)C1=NOC2(CCN(Cc3c[nH]c4ccccc34)CC2)C1`: 2.84%; `CS(=O)(=O)N1CCC2(CC1)CC(NCC1CC1)c1ccccc12` (stereo unspecified): 48.3%.

As for `O=C(NCc1ccco1)[C@@H]1CC[C@@H]2[C@@H](CCN2Cc2ccc(F)cc2)O1`, the INHIBITION turned out to be 67.2%. The result for `O=C(c1ccoc1)N1CCO[C@]2(CCC[C@@H]2COCc2cccnc2)C1` reads -54.6%; that for `CC1CCCN1Cc1cccc(C(=O)Nc2ccc3c(c2)CCC3=O)c1` (stereo unspecified), 30.1%; that for `Cn1ccc2c(NC(=O)Cn3ncc4c(c3=O)CCCC4)cccc21`, -90.4%.

For the molecule `O=C(Cn1ccc2ccccc21)NC[C@@H]1CCCN2CCCC[C@H]12`, the INHIBITION was found to be -14.5%. Take `Cc1cc(C)n(CC2CCCN2C(=O)c2cn[nH]c2C)n1` (stereo unspecified): the INHIBITION was -90%. The result for `c1cncc(N2CCCn3nnc(CN4CCCCC4)c3C2)c1` reads -88.4%. The result for `COc1cn(CC(N)=O)c(CSc2nccc(C)n2)cc1=O` reads -34.1%; that for `CN1CCN(C[C@H]2CC[C@@H](Cc3ccc4c(c3)OCO4)O2)CC1`, -28.1%; that for `Cc1cc(-c2nccs2)nc(C2CCN(Cc3ccc(F)cc3)CC2)n1`, 62.9%. The result for `CC(C)C(=O)NC1CCCN(C(=O)c2ccc(O)c(Cl)c2)C1` (stereo unspecified) reads -84%; that for `COc1cc(C(=O)Nc2nc(C)no2)ccc1OC(F)F`, -35.8%; that for `CC1CCc2nn(CCNC(=O)Cc3ccc(F)cc3)c(=O)cc2C1` (stereo unspecified), -65.3%.

On to `CCC[C@H]1CN(S(=O)(=O)c2cc(C)ccc2C)C[C@@H]1N`, for which the INHIBITION is 68.6%. Next, `CCC(CC)C(=O)NCc1cn2cc(Br)ccc2n1`: 1.4%; `c1cnnc(N2CCCC(NCc3nc(-c4ccco4)no3)C2)c1` (stereo unspecified): -78.3%.

With `Cc1nccc(NCc2cncc3c2CCN(CC2CCOC2)C3)n1` (stereo unspecified), the INHIBITION was -81.6%. Next, `Cn1ccnc1CN1CCCC1CCc1ccccc1` (stereo unspecified): 37.6%.

Regarding `CC(C)c1nnc2ccc(N3CCCC(C(=O)Nc4nccs4)C3)nn12` (stereo unspecified), the INHIBITION is -58%. The result for `CC(C)CCN1CCCC12Cc1ccccc1CNC2=O` (stereo unspecified) reads 51.7%; that for `Cc1cc(C(=O)N[C@H]2CN(CCC(N)=O)C[C@@H]2C2CC2)sc1C`, -43.8%. The result for `O=c1[nH]c(-c2ccncc2)ncc1-c1ccnc(NC2CCCCC2)n1` reads -61.7%; that for `CCCc1cc(CNC2CCN(c3cc(C)nc(N)n3)CC2)on1`, -44.2%; that for `c1ccc(-c2noc(CCNC3CCOC4(CCOCC4)C3)n2)nc1` (stereo unspecified), -80.1%. With `CN(C)C[C@@H]1CCC[C@@H]2CN(c3ncccn3)C[C@@H]21`, the INHIBITION is 44.8%.

As for `COc1ccc(CN(CCC#N)CCN2CCOCC2)cc1OC`, the INHIBITION is given as -43.2%. Next, `CC1CCCN(CCNC(=O)c2scnc2Cl)C1` (stereo unspecified): -37.9%. Next, `Cc1cccc(CN2CCOCC3(CCN(C4CCOCC4)C3)C2)n1` (stereo unspecified): 42.5%; `Cc1nc(N(C)CCN(C)C)c2cnn(C)c2n1`: -71.9%.

As for `Cc1ncc(CN2CCCC2)c2cc(C(=O)c3ccc(Br)cc3)oc12`, the INHIBITION came out at 67.5%. Next, `CCN1CCc2nc(N3CCOCC3)nc(NC(C)C)c2C1`: 16.7%.

Turning to `Cc1ccc2nc(C)cc(NCCNS(=O)(=O)c3cccnc3)c2c1`, the INHIBITION is 62.9%. `COCCNC(=O)CN(C)C(C)c1nc(C)no1` (stereo unspecified): the INHIBITION is -63.5%. The result for `Cn1c(CN2CCCCCC2)cc(=O)c(O)c1CN1CCCC1` reads 60.2%; that for `Oc1cccc(CNC2CCN(CCc3ccncc3)CC2)c1`, -18.8%; that for `COc1ccccc1CN1CCCC(Cc2nccnc2N)C1` (stereo unspecified), 62.1%. Next, `Cc1ccc(-c2nnc(CN3CC(n4cc(C)cn4)C3)o2)cc1`: -29.5%; `Cc1cc(C(=O)N2CCC(N3CCNC3=O)CC2)nn1C(C)(C)C`: -59.8%.

Regarding `Cn1ccnc1CN1C[C@@H](CN2CCC(CO)CC2)[C@@H](CO)C1`, the INHIBITION was -1.49%. The result for `CN1CCN(Cc2ccccc2CNC(=O)c2ccc(Br)cc2)CC1` reads 46.2%. On to `O=C(CC1COCCN1S(=O)(=O)c1ccccc1)NCc1ccccn1` (stereo unspecified), for which the INHIBITION is -170%. The result for `O=C(O)C1CCCN1c1nc(-c2ccc(Cl)c(Cl)c2)cc(C(F)(F)F)n1` (stereo unspecified) reads -8.45%; that for `Cc1nc(CN2CCCC2Cn2cncn2)nc2ccccc12` (stereo unspecified), -14.5%; that for `Cc1ccc2c(c1)CN(C(=O)C1CCCCC1)C(CN(C)C)CO2` (stereo unspecified), 66%.

On to `Cc1cc(CN2C[C@@H]3CC[C@H]2CN(C2Cc4ccccc4C2)C3)on1`, for which the INHIBITION is given as 62.7%. Next, `OC1(CNCc2ccc(F)c(C(F)(F)F)c2)CCOC1` (stereo unspecified): -1.68%; `O=C(CCc1ccccc1)NCC1CCN(Cc2ccsc2)CC1`: 19.8%. The result for `CN1CCC2(COCCN(Cc3cccc(C#N)c3)C2)C1` (stereo unspecified) reads 57%; that for `Nc1cc(N2CCOCC(Cc3ccc4[nH]ccc4c3)C2)ncn1` (stereo unspecified), -6.79%. Consider `c1ccc(Cc2nc(CNC3CCC4(CCNCC4)CC3)no2)cc1`, for which the INHIBITION is 39.2%.

With `Cc1ccc2c(c1)C(NCc1nnc3n1CCCCC3)CCCO2` (stereo unspecified), the INHIBITION is given as -74.6%.

With `Brc1cccnc1OC1CCNCC1`, the INHIBITION came to 35.5%. Take `CCOc1ccc(Cl)cc1C(C(=O)O)N1CCCC1` (stereo unspecified): the INHIBITION was 2.39%. The result for `Cn1cc(CN2C[C@H](N3CCOCC3)[C@@H]3OCCC[C@@H]32)cn1` reads -93.3%; that for `CC(C)(C)NC(=O)N1CCC(Oc2ccc(C(F)(F)F)cn2)CC1`, -12%; that for `Clc1cc(CN2CCCC(Cn3cncn3)C2)c2ncccc2c1` (stereo unspecified), 39.2%. The result for `O=C(C1CC1)N1CCc2ccccc2C12CCNCC2` reads -55.8%. The result for `Cc1ccccc1SC1CCN(C(=O)CCCS(N)(=O)=O)CC1` reads -124%; that for `Cn1ccnc1CN1CCN(Cc2ccncc2)[C@@H]2CS(=O)(=O)C[C@@H]21`, -33.9%; that for `CC(C)CN1C(=O)C[C@@H]2[C@@H]1CCN2Cc1cccc(C#N)c1`, -105%. Turning to `CC(C#N)CSc1ccccc1NCC(=O)NC1CCCCC1` (stereo unspecified), the INHIBITION is listed as -56.9%. Consider `CCC(C(=O)Nc1ccc(-c2nc(C)n[nH]2)cc1)N1CCCC1=O` (stereo unspecified), for which the INHIBITION is recorded as -34.4%.

Take `COc1cc(CNCCn2cc(C)cn2)cc2c1OCCO2`: the INHIBITION stood at 58.2%.

Take `CC(C(=O)Nc1ccc(N2CCOCC2)nc1)n1cncn1` (stereo unspecified): the INHIBITION is -27%.

Turning to `CCN(C)C[C@@H]1CN(C(=O)c2cc(C(F)(F)F)n[nH]2)C[C@@H]1CO`, the INHIBITION is recorded as -5.31%.

`Cc1cccc(-c2noc(Cn3nc(C(N)=O)ccc3=O)n2)c1`: the INHIBITION was -165%. With `COc1cccc(Cn2c(C3CCNCC3)cc3cccnc32)c1`, the INHIBITION stood at 66.1%. As for `CC(C)(N)C(=O)N1CCC(c2nccnc2Oc2ccccc2F)CC1`, the INHIBITION is reported as -4.82%. Next, `Cc1n[nH]c(C)c1-c1cc(-c2ccc[nH]2)nc(N)c1C#N`: -185%. Next, `COc1nccc(N2CC[C@@H](N3CCC(O)CC3)[C@H](O)C2)c1C#N`: -75.9%; `Cc1nc[nH]c1-c1nccn1CCN1CCOC1=O`: -38.9%.

Regarding `CN(C)CC1(O)CCCN(c2noc(-c3ccccc3)n2)CC1` (stereo unspecified), the INHIBITION is on record as -3.62%.

For the molecule `Cc1ccc(OC2(C(=O)NC(C)c3csc(C)n3)CCNCC2)cc1` (stereo unspecified), the INHIBITION was found to be 11.3%. Next, `Cc1ccc(-c2cn[nH]c2C2CCCN(c3cnccn3)C2)cc1` (stereo unspecified): -28%; `CNC(=O)COC1COC2(CCN(Cc3ccncc3F)CC2)C1` (stereo unspecified): -146%; `CCC(N)c1ccccc1OCC(=O)N1CCCC1` (stereo unspecified): 52.5%. Next, `COc1cccc(-c2cc(NCCO)nc3[nH]ccc23)n1`: -62.1%; `NCCc1nc(N(Cc2cncs2)C2CC2)c2ccccc2n1`: -30.2%; `NC(=O)c1cccnc1N1CCN(c2ncnc3c2CCNC3)CC1`: -103%. The result for `Cc1ccc(CS(=O)(=O)NCc2ccco2)cc1` reads -31.4%; that for `OC1(CN2CCCCC2)CCN(c2ccc(C(F)(F)F)cn2)C1` (stereo unspecified), 53.5%; that for `COc1cc2c(cc1CNCc1cccnc1-n1cccn1)OC(C)C2` (stereo unspecified), 20.8%. As for `COc1cc(F)ccc1-c1ncccc1NC(=O)C(C)C`, the INHIBITION is recorded as -81.8%. For `CN1CCN(C[C@@H]2CN(C(=O)c3ccccc3C#N)C[C@@H]2CO)CC1`, the INHIBITION is on record as -106%. The result for `CN(C)c1ccc(-c2cc(C(=O)O)cc(S(=O)(=O)NC3CC3)c2)cc1` reads 57.2%; that for `COCc1nn(CC2CC2)c2c1CN(Cc1cccs1)CC2`, 50%; that for `O=C(NCCN1CCOCC1)c1ccnn1-c1ccc2ccccn12`, -33.3%. Next, `O=C(NC1CC1)N1CCOCC2(C1)CN(c1ccccc1)C(=O)CO2` (stereo unspecified): -77.9%; `Cn1cc(N2C[C@@H]3CN(CC4CCOCC4)C[C@@H]3C2=O)cn1`: -67.1%. Next, `CN(C)C(=O)C1(Oc2ccc(Cl)cc2)CCNCC1`: 49.2%.

Turning to `Cc1nnc2n1CCN(Cc1ncc(-c3ccccc3)o1)C2`, the INHIBITION came out at -95.9%.

As to `c1cnc2ccc(C[C@@H]3CC[C@H](CN4CCCOCC4)O3)cc2c1`, the INHIBITION was 57.9%. Turning to `COCC1COCCC12CCN(S(=O)(=O)c1ccc(C)cc1)CC2` (stereo unspecified), the INHIBITION is given as -71.5%. Consider `CC(NC1CCN(CCS(C)(=O)=O)CC1)c1cnn(C(C)C)c1` (stereo unspecified), for which the INHIBITION is listed as -83.1%. Next, `c1cnc(N2CC[C@@H](N3CCOCC3)[C@@H]2Cc2ccncc2)nc1`: -78%. On to `COc1ccc(CNCC2CC2)cc1F`, for which the INHIBITION is listed as -75.5%. The result for `COCCN1C[C@@H]2CC[C@H]1CN(C(=O)c1ccc(Cl)cc1)C2` reads -61.5%. Next, `CCC(N)C(=O)N1CCC(OCc2ccc(Cl)c(Cl)c2)CC1` (stereo unspecified): 65.5%. The result for `Cn1cc(CNCCc2cccnc2)c(-c2cccnc2)n1` reads -35.7%; that for `O=C(NCc1cnc2n1CCN(Cc1ccsc1)CC2)C1CCC1`, -48.2%.

Take `O=C(NCc1cccnc1)[C@H]1CC[C@@H]2[C@@H](CCN2c2ncccn2)O1`: the INHIBITION worked out at 41.4%. The result for `COc1cc(CNCc2ccc(C(C)O)cc2)cc2c1OCO2` (stereo unspecified) reads 9.88%. The result for `CC(C)c1cc(NC(=O)c2ccc(C(=O)NC(C)(C)C)cc2)[nH]n1` reads 64%.

(Values after ChEMBL document CHEMBL4513216, “Probing the Open Global Health Chemical Diversity Library for Multistage-Active Starting Points for Next-Generation Antimalarials” (ACS Infect Dis, 2020).)
